Data: PubChem BioAssay
The source made the active and inactive calls.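 How the source made its calls, unless noted: active means normalized viability below 100% at a tested concentration; inactive means the rest.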

Columns and labels:
[1] = survival rescue of mitochondrial mutant cells in low glucose, primary screen, MELAS cybrids, Rieske KO mouse fibroblasts, CellTiter-Glo (AID 1508586;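 active means mean z-score across replicates of 1.96 or higher in either the MELAS or the Rieske mutant cell line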;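 further: z relative to plate mean and SD of compound and empty wells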)
[2] = viability rescue of complex I mutant cybrids, primary screen, cell-based, galactose medium, ATP luminescence (AID 1645843;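 active means z-score of at least 1.8 in each of two replicates, scored against plate mean and spread of sample wells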;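 further: positive z means more ATP and so rescue of galactose-driven cybrid death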); details: complex I mutant cybrid cells, 72 h, stronger effect = higher value
[3] = kinase inhibitors against Plasmodium liver-stage infection, cell-based, known kinase inhibitor set, luminescence, hepatoma host viability (AID 624392; call rule not given here;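 further: infected cells incubated roughly two days before readout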); details: Plasmodium liver stage in hepatoma cells, luciferase luminescence, concentration not given here; liver cell % of control: measured here: host liver cell viability; parasite % of control: stronger effect = lower value
[4] = modulators of glucocorticoid suppression of NF-kB, cell-based, luciferase, IL-1B stimulus, dexamethasone (AID 624486; call rule not given here;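 on percent of negative control (+Dex): 100% = mean signal of vehicle control wells on the plate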); details: NF-kB luciferase reporter, IL-1B + dexamethasone, luminescence; percent of negative control (+Dex): actives lie on both sides, concentration not given here; z-score: measured here: IL-1B alone, no Dex
[5] = kinase inhibitors altering Pseudomonas killing of worms, whole organism (AID 651566; call rule not given here;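 further: tested at 14 µM; sign flipped so higher z means a lower ratio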); details: C. elegans killed by P. aeruginosa, survival ratio
[6] = activators of macrophage pro-inflammatory response, cell-based, murine, luminescence (AID 652131; call rule not given here); details: murine macrophage pro-inflammatory reporter, stronger effect = higher value
[7] = ovarian cancer cell viability with rucaparib, profiling panel, oncology-focused library, rucaparib conditional (AID 1508598); details: patient-derived ovarian cancer cells, CellTiter-Glo viability, 144 h, stronger effect = lower value
[8] = MELAS cybrid survival, CellTiter-Glo 48 h, stronger effect = higher value
[9] = Rieske KO mouse fibroblast survival, CellTiter-Glo 72 h

In the case of O=C(CC1=CCCCC1)N1CCc2c(cc(-c3cccc(F)c3)c(=O)n2CCN2CCCCC2)C1, the z-score [1, 8] was -0.288 (inactive), the z-score [1, 9] was -0.152 and the z-score [2] was 0.55 (inactive).

In the case of NC(=O)c1sc(-n2cnc3ccccc32)cc1OCc1ccccc1Br, the liver cell % of control [3] was 77.6%, the parasite % of control [3] was 256% (inactive) and the percent of negative control (+Dex) [4] was 101% (inactive). The z-score [4] was 0.185, the z-score [5] was -0.075 (inactive) and the z-score [6] was 0.164 (inactive). For the same compound, the z-score [1, 8] was -0.754 (inactive) and the z-score [1, 9] was -0.437.

With COc1cc2ncn(-c3cc(OCCc4ccccc4)c(C(N)=O)s3)c2cc1OC the liver cell % of control [3] was 140%, the parasite % of control [3] was 71.4% (inactive) and the percent of negative control (+Dex) [4] was 95% (inactive). The z-score [4] was 0.89, the z-score [5] was -0.32 (inactive) and the z-score [6] was 0.419 (inactive). The z-score [1, 8] was -0.0219 (inactive) and the z-score [1, 9] was -0.0569.

With c1ccc(Cn2c(-c3ccc(OC[C@H](C4CCNCC4)n4c(-c5ccccc5)nc5ccccc54)cc3)nc3ccccc32)cc1 the viability ([7]; at 0.000305 µM, OCI-C5x cells, with rucaparib 10 µM, 100% = cells with rucaparib alone) was 117% (inactive), the viability ([7]; at 0.000305 µM, OCI-C5x cells, without rucaparib) was 110% (inactive) and the viability ([7]; at 0.000305 µM, OCI-P5x cells, with rucaparib 20 µM, 100% = cells with rucaparib alone) was 90.3% (active). The viability ([7]; at 0.000305 µM, OCI-P5x cells, without rucaparib) was 96.7% (active), the viability ([7]; at 0.00122 µM, OCI-C5x cells, with rucaparib 10 µM, 100% = cells with rucaparib alone) was 123% (inactive) and the viability ([7]; at 0.00122 µM, OCI-C5x cells, without rucaparib) was 125% (inactive). For the same compound, the viability ([7]; at 0.00122 µM, OCI-P5x cells, with rucaparib 20 µM, 100% = cells with rucaparib alone) was 98.1% (active), the viability ([7]; at 0.00122 µM, OCI-P5x cells, without rucaparib) was 99.5% (active) and the viability ([7]; at 0.00488 µM, OCI-C5x cells, with rucaparib 10 µM, 100% = cells with rucaparib alone) was 125% (inactive). For the same compound, the viability ([7]; at 0.00488 µM, OCI-C5x cells, without rucaparib) was 126% (inactive), the viability ([7]; at 0.00488 µM, OCI-P5x cells, with rucaparib 20 µM, 100% = cells with rucaparib alone) was 99.2% (active) and the viability ([7]; at 0.00488 µM, OCI-P5x cells, without rucaparib) was 101% (inactive). The viability ([7]; at 0.0195 µM, OCI-C5x cells, with rucaparib 10 µM, 100% = cells with rucaparib alone) was 121% (inactive), the viability ([7]; at 0.0195 µM, OCI-C5x cells, without rucaparib) was 107% (inactive) and the viability ([7]; at 0.0195 µM, OCI-P5x cells, with rucaparib 20 µM, 100% = cells with rucaparib alone) was 96.1% (active). For the same compound, the viability ([7]; at 0.0195 µM, OCI-P5x cells, without rucaparib) was 106% (inactive), the viability ([7]; at 0.0781 µM, OCI-C5x cells, with rucaparib 10 µM, 100% = cells with rucaparib alone) was 110% (inactive) and the viability ([7]; at 0.0781 µM, OCI-C5x cells, without rucaparib) was 117% (inactive). The viability ([7]; at 0.0781 µM, OCI-P5x cells, with rucaparib 20 µM, 100% = cells with rucaparib alone) was 95.8% (active), the viability ([7]; at 0.0781 µM, OCI-P5x cells, without rucaparib) was 105% (inactive) and the viability ([7]; at 0.313 µM, OCI-C5x cells, with rucaparib 10 µM, 100% = cells with rucaparib alone) was 118% (inactive). The viability ([7]; at 0.313 µM, OCI-C5x cells, without rucaparib) was 120% (inactive), the viability ([7]; at 0.313 µM, OCI-P5x cells, with rucaparib 20 µM, 100% = cells with rucaparib alone) was 105% (inactive) and the viability ([7]; at 0.313 µM, OCI-P5x cells, without rucaparib) was 109% (inactive). For the same compound, the viability ([7]; at 1.25 µM, OCI-C5x cells, with rucaparib 10 µM, 100% = cells with rucaparib alone) was 130% (inactive), the viability ([7]; at 1.25 µM, OCI-C5x cells, without rucaparib) was 131% (inactive) and the viability ([7]; at 1.25 µM, OCI-P5x cells, with rucaparib 20 µM, 100% = cells with rucaparib alone) was 33.8% (active). For the same compound, the viability ([7]; at 1.25 µM, OCI-P5x cells, without rucaparib) was 102% (inactive), the viability ([7]; at 5 µM, OCI-C5x cells, with rucaparib 10 µM, 100% = cells with rucaparib alone) was 1.56% (active) and the viability ([7]; at 5 µM, OCI-C5x cells, without rucaparib) was 3.14% (active). The viability ([7]; at 5 µM, OCI-P5x cells, with rucaparib 20 µM, 100% = cells with rucaparib alone) was 1.07% (active) and the viability ([7]; at 5 µM, OCI-P5x cells, without rucaparib) was 1.44% (active).

For CS(=O)(=O)CCNCc1coc(-c2ccc3ncnc(Nc4ccc(OCc5ccccc5)cc4)c3c2)c1, the liver cell % of control [3] was 87.7%, the parasite % of control [3] was 176% (inactive) and the percent of negative control (+Dex) [4] was 90% (inactive). The z-score [4] was -0.13, the z-score [5] was -0.225 (inactive) and the z-score [6] was 2.75 (inactive). For the same compound, the z-score [1, 8] was -0.812 (inactive) and the z-score [1, 9] was -0.493.
